Source: PubChem BioAssay
An excerpt weighted towards active compounds, which were near 9.2% of everything screened.
ELG1 genotox: induces genotoxicity in HEK293T cells with luciferase-tagged ELG1. AID 504466. Potency, µM (doses to about 46 µM), for inactives: at the top dose activity change, positive = activation, most hits filed as activators. HEK293T ELG1-luciferase reporter, luminescence, 16 h. hit rate 1.3% among 330,000; note: % of control where 0% means no effect; nearly all actives have a fitted effect of over 60% in size
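DMSO vehicle served as control against compound-treated ELG1-luciferase HEK293T cells; exposure lasted 16 hr at 37 °C and 5% CO2, followed by ONE-Glo luminescence detection after 30 min.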
ELG1 DNA repair: blocks ELG1-dependent DNA repair in HEK293T cells; HEK293T ELG1-luciferase reporter, luminescence, 16 h; DNA damage induced by 5-fluorouridine; Potency, µM (titrated, usually from 46.1 µM), inactives show at the highest dose activity change, negative = inhibition, usual class: inhibitors; hit rate 2.3% among 330,000; note: % is set by controls: 0 for no effect and ±100 for the full control effect; nearly all actives have a fitted effect of over 55% in size
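Cells (2,000 per well) received 5-fluorouridine plus test compound or DMSO and were incubated 16 hr at 37 °C, 5% CO2. Luciferase activity was read by luminescence 30 min after ONE-Glo addition; signal suppression marked inhibition of damage-induced ELG1 function.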
FLuc modulator: counter-screen for miR-21 project: firefly luciferase inhibitors or activators. P08659. purified FLuc, Km substrates, luminescence inhibition. Potency, µM (top dose mostly 57.5 µM), for the others: at the highest dose activity change, negative = inhibition, hits mostly inhibitors. hit rate 6.9% among 360,000. AID 588342;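 note: plate controls were vehicle for no effect and reference inhibitor for full effect; nearly all actives have a fitted effect of over 55% in size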
Target sequence (P08659 whole entry, looked up): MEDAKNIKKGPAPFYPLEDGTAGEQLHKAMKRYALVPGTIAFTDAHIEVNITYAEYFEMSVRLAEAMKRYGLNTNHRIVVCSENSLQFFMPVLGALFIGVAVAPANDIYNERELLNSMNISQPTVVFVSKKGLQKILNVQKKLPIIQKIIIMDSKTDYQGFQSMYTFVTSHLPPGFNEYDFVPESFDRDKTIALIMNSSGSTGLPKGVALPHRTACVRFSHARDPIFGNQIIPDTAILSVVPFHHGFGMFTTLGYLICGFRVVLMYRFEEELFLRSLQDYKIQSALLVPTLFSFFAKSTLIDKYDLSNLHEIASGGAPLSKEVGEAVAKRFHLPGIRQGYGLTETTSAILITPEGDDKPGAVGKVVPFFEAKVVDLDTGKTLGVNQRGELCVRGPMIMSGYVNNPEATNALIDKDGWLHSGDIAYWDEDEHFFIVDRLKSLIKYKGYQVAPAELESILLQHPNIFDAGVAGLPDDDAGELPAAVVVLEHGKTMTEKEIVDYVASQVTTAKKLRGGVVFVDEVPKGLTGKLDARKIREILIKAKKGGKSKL
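Purified P. pyralis luciferase, 10 nM final, with Km-level 10 uM D-luciferin and 10 uM ATP in 50 mM Tris acetate pH 7.5, 10 mM Mg acetate, 0.01% Tween-20, 0.05% BSA; 6-point qHTS titration about 60 µM downward; luminescence read.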
NPC1 prom act: activators of NPC1 promoter. Huh7 NPC1 promoter luciferase reporter, 24 h. Potency, µM (highest dose often 9.22 µM), for inactives: top-dose activation, usual class: activators. hit rate 2.4% among 320,000. AID 485313; note: % of control where 0% means no effect; nearly all actives have a fitted effect of over 60% in size
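Huh7 cells stably carrying NPC1 promoter–luciferase, plated in Opti-MEM with 10% FBS for 2 h, were exposed to compound in DMSO for 24 h at 37 °C; luciferase reagent was added for 10 min and luminescence read.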
SMN2 splice enh: enhancers of SMN2 splice variant expression; HEK293 SMN2-luciferase splicing reporter, luminescence, 30-36 h; Potency, µM (titrated, usually from 46.1 µM), without a hit: at the highest dose activity change, positive = activation, usual class: activators; AID 1458; hit rate 2.8% among 210,000; note: % of control where 0% means no effect; nearly all actives have a fitted effect of over 55% in size
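HEK293 cells carry an SMN2 […]–luciferase reporter in which exon 7 inclusion puts luciferase in frame. Cells were plated 10-12 h before compound addition, then incubated 30-36 h at 37C. ONE-Glo luminescence was read; sodium butyrate at 4.5 mM final served as control.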
Rab9 promoter act: Rab9 promoter activation; Huh7 Rab9 promoter-luciferase reporter, luminescence, 24 h; Potency, µM (highest dose often 9.22 µM), inactives show at the highest dose activation, negative = inhibition, actives largely listed as activators; hit rate 2.8% among 320,000; AID 485297; note: % of control where 0% means no effect; nearly all actives have a fitted effect of over 60% in size
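Promoter activation is measured as luciferase luminescence in Huh7 cells stably transfected with a Rab9 promoter–luciferase construct, following 24 h compound exposure at 37 °C and 10 min reagent incubation at ambient temperature.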
Starred values were filed as active, the others as inactive; [ ] = dose if it differs, or a comment. Calls come from the whole dose curve; as a rule, active = well fitted curve in the direction sought with a large enough effect; inconclusive = small, poorly fitted or top-dose-only effect, or another doubt; inactive = no such curve, though single readings can be large; an effect the other way counts as inactive or inconclusive. Potency is the fitted concentration of half-maximal effect.

How did CSc1nc(-c2ccccc2)c(C#N)c(=O)[nH]1 do in these assays?
ELG1 genotox: -2%; ELG1 DNA repair: -16%; FLuc modulator: -1%; NPC1 prom act: 0%; Rab9 promoter act: -3%

Results for Clc1ccc(-n2ncc3c(NCc4ccco4)ncnc32)cc1 ?
ELG1 genotox: -7%; ELG1 DNA repair: -7%; FLuc modulator: 6µM*; NPC1 prom act: inconclusive; SMN2 splice enh: -19%; Rab9 promoter act: 2.5µM*

What do the screens show for `O=C(N/N=C1\CC(c2ccccc2)Oc2ccccc21)c1cccnc1` (stereo not given)?
ELG1 genotox: 6%; ELG1 DNA repair: inconclusive; FLuc modulator: -14%; NPC1 prom act: 7%; SMN2 splice enh: -19%; Rab9 promoter act: 1%

What do the screens show for `COCC1CCN(C(=O)C2CCC(=O)N(C3CCCC3)C2)CC1` (stereo not given)?
ELG1 genotox: 5%; ELG1 DNA repair: inconclusive; FLuc modulator: -14%; NPC1 prom act: -4%; Rab9 promoter act: 5%

How did CCn1c(SCC(=O)c2ccccc2)nnc1-c1cccs1 do in these assays?
ELG1 genotox: inconclusive; ELG1 DNA repair: inconclusive; FLuc modulator: 9.5µM*; NPC1 prom act: inconclusive; SMN2 splice enh: 8%; Rab9 promoter act: inconclusive

What do the screens show for `CC(=O)c1cc(-c2ccc(F)cc2)n(CCC(=O)Nc2nc3c(C)cccc3s2)c1C`?
FLuc modulator: -1%

Results for COc1ccc(N/C=C2/Sc3ccccc3NC2=O)cc1 ?
ELG1 genotox: inconclusive; ELG1 DNA repair: inconclusive; FLuc modulator: 2.7µM*; NPC1 prom act: inconclusive; SMN2 splice enh: 13µM*; Rab9 promoter act: inconclusive

Results for CC1CC[C@@]23CCC4(C)[C@@]5(C)CCC6C(C)(C)C(=O)CC[C@@]6(C)C5C=C[C@@]4(OC2=O)C3C1C (stereo not given in full) ?
SMN2 splice enh: 6%

What do the screens show for `Cc1cc(C(=O)NNC(=O)Nc2ccc(Cl)cc2)no1`?
ELG1 genotox: -1%; ELG1 DNA repair: 1%; FLuc modulator: -2%; NPC1 prom act: -3%; Rab9 promoter act: -2%

Results for O=C(C[n+]1cc(-c2ccc(F)cc2)n2c1CCC2)N1c2ccccc2Sc2ccccc21 ?
ELG1 genotox: inconclusive; ELG1 DNA repair: inconclusive; FLuc modulator: 2.4µM*; NPC1 prom act: inconclusive; SMN2 splice enh: 76%; Rab9 promoter act: 2.8µM*

How did C=CC[C@@H](CC(=O)N[C@H](CO)Cc1ccccc1)C(=O)NC[C@@H](OC(=O)[C@@H](CC=C)Cc1ccc(F)cc1)c1ccccc1 do in these assays?
ELG1 genotox: -1%; ELG1 DNA repair: -7%

Results for CC(=O)Oc1ccc(-c2csc(Nc3ccc(Cl)cn3)n2)cc1 ?
ELG1 genotox: inconclusive; ELG1 DNA repair: inconclusive; FLuc modulator: -19%; NPC1 prom act: inconclusive; Rab9 promoter act: inconclusive

What do the screens show for `CCOc1ccc(C(=O)Nc2c(C(=O)Nc3ccccc3F)oc3ccccc23)cc1OCC`?
FLuc modulator: -1%; SMN2 splice enh: 5%

Results for O=C(Nc1cccnc1)c1cc(-c2ccc(Cl)cc2)on1 ?
ELG1 genotox: 9%; ELG1 DNA repair: 6%; FLuc modulator: 1.5µM*; NPC1 prom act: -2%; SMN2 splice enh: 18%; Rab9 promoter act: 2%

What do the screens show for `CCN(CC)c1ccc(NC(=O)c2sc3ccccc3c2Cl)cc1`?
FLuc modulator: inconclusive; SMN2 splice enh: -7%

How did COc1cccc(-c2cc(C(=O)NCc3ccco3)no2)c1 do in these assays?
ELG1 genotox: 10µM*; ELG1 DNA repair: inconclusive; FLuc modulator: 11µM*; NPC1 prom act: 3.2µM*; SMN2 splice enh: 11µM*; Rab9 promoter act: 1.8µM*

What do the screens show for `COc1ccc2nc(N3C(=O)/C(=C/c4ccccc4)NC3=S)sc2c1`?
ELG1 genotox: -4%; ELG1 DNA repair: 3%; FLuc modulator: 11µM*; NPC1 prom act: 1%; SMN2 splice enh: -19%; Rab9 promoter act: -2%

Results for O=C(Nc1ccc(Br)cc1)NC1CCCCCCC1 ?
ELG1 genotox: inconclusive; ELG1 DNA repair: inconclusive; FLuc modulator: 6.7µM*; NPC1 prom act: 2.2µM*; Rab9 promoter act: 4µM*

Results for COc1ccccc1N(Cc1ccccc1)S(=O)(=O)c1cccc(C(=O)O)c1 ?
ELG1 genotox: 1%; ELG1 DNA repair: 2%; FLuc modulator: 0%; NPC1 prom act: 1%; SMN2 splice enh: 5µM*; Rab9 promoter act: 0%

What do the screens show for `O=C1/C(=C\c2ccc3c(c2)OCO3)CCC/C1=C/c1ccc2c(c1)OCO2`?
ELG1 genotox: 1%; ELG1 DNA repair: 8%; FLuc modulator: inconclusive; NPC1 prom act: -3%; SMN2 splice enh: -11%; Rab9 promoter act: 0%

Results for COc1cc(NC(=O)c2ccccc2-n2cnnn2)cc(OC)c1 ?
ELG1 genotox: 0%; ELG1 DNA repair: 14%; FLuc modulator: -2%; NPC1 prom act: -2%; Rab9 promoter act: -3%

What do the screens show for `CCOc1ccc(-c2ccc(SCC(=O)NCC3CCCO3)nn2)cc1` (stereo not given)?
ELG1 genotox: 5%; ELG1 DNA repair: inconclusive; FLuc modulator: 5.4µM*; NPC1 prom act: inconclusive; SMN2 splice enh: 16µM*; Rab9 promoter act: 3.2µM*

How did CSc1nnc(N2C(=O)C(O)=C(C(=O)c3ccc(C)o3)C2c2ccc(C)cc2)s1 (stereo not given) do in these assays?
ELG1 genotox: 1.3µM*; ELG1 DNA repair: inconclusive; FLuc modulator: inconclusive; NPC1 prom act: 0.63µM*; Rab9 promoter act: 0.79µM*

How did CCOc1ccc(NC(=O)c2cnsn2)cc1 do in these assays?
ELG1 genotox: 1.5µM*; ELG1 DNA repair: inconclusive; FLuc modulator: 6µM*; NPC1 prom act: 1.4µM*; SMN2 splice enh: inconclusive; Rab9 promoter act: 0.56µM*

Results for Cc1cc(NC(=O)c2ccco2)ccc1NC(=O)c1ccco1 ?
ELG1 genotox: inconclusive; ELG1 DNA repair: inconclusive; FLuc modulator: inconclusive; NPC1 prom act: 18%; Rab9 promoter act: 16%

Results for Cc1ccc(S(=O)(=O)N2CCc3cc(C(=O)Nc4ccc(C)c(C)c4)ccc32)cc1 ?
FLuc modulator: 0%; SMN2 splice enh: -7%

How did O=C(CSc1nnc(NC(=O)c2ccccc2F)s1)NCC1CCCO1 (stereo not given) do in these assays?
ELG1 genotox: inconclusive; ELG1 DNA repair: inconclusive; FLuc modulator: 12µM*; NPC1 prom act: inconclusive; Rab9 promoter act: inconclusive

Results for O=C(CSCc1c(Cl)cccc1Cl)Nc1ccc2c(c1)OCCO2 ?
ELG1 genotox: 12%; ELG1 DNA repair: -2%; FLuc modulator: 17µM*; NPC1 prom act: 13%; SMN2 splice enh: 18%; Rab9 promoter act: 8%

How did CS(=O)(=O)N1N=C(c2ccc(Br)cc2)CC1c1ccc2c(c1)OCO2 (stereo not given) do in these assays?
ELG1 genotox: inconclusive; ELG1 DNA repair: inconclusive; FLuc modulator: 4.3µM*; NPC1 prom act: 1.1µM*; SMN2 splice enh: 25µM*; Rab9 promoter act: 0.63µM*
